# Results filed as inconclusive are left out. Entries that show only a call come without a potency. Calls of active or inactive are those of the source. Calls follow the shape of the dose curve; as a rule, active = well fitted cell-killing curve with a large enough effect; inconclusive = small, poorly fitted or top-dose-only effect; inactive = flat fitted curve, though single readings scatter.
# Experiment: Compound cytotoxicity measured by an ATP content assay as a counter-screen for lead compounds in human iPSC derived neural progenitor cells (hNPCs)
# Details: human iPSC-derived NPC viability, ATP luminescence; series mostly up to 46.1 µM
# Procedure, shortened: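 hNPCs (human iPSC-derived) seeded 16–20 h, then exposed to compound for 6, 24 or 72 h at 37 C. ATP-content luminescence read after 10 min at room temperature; cytotoxicity expressed as percent inhibition of viability.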
row,SMILES,Potency
1,CN1CCN(c2cc3c(nn2)Oc2ccccc2N3C)CC1,inactive
2,CC(=O)Nc1ccc([C@H](C)C(=O)Nc2ncc(C(C)C)s2)cc1,inactive
3,O=S(=O)(O)c1ccc2nc(-c3ccccc3)[nH]c2c1,inactive
4,CCOC1OC(=O)C[C@H]1NC(=O)[C@@H]1CCCN1C(=O)[C@@H](NC(=O)c1ccc(N)c(Cl)c1)C(C)(C)C (stereo not given in full),inactive
5,CNC1[C@H](O)C(O[C@@H]2C(O)C(O[C@H]3O[C@H]([C@@H](C)NC)CC[C@H]3N)[C@@H](N)C[C@H]2N)OC[C@]1(C)O (stereo not given in full),inactive
6,O=c1cc(-c2ccccc2)oc2cc(O)cc(O)c12,inactive
7,CC(O)=C(C#N)C(=O)Nc1ccc(C(F)(F)F)cc1,13.8 µM (active)
8,OCc1ccc(-c2ccc(-c3ccc(CO)s3)o2)s1,10.9 µM (active)
9,CC(=O)OC(C)OC(=O)C(C)c1ccc(-c2ccccc2)c(F)c1 (stereo not given),inactive
10,Nc1ccc(O)c(C(=O)O)c1,inactive
11,COc1cccc(-c2cc(=O)c3ccccc3o2)c1N,15.5 µM (active)
12,CN(C)c1ccc2cc(C(=O)N[C@@H](CCCN=C(N)CCl)C(=O)NCc3ccccc3)ccc2c1,inactive
13,CC(C)c1ccc2oc3nc(N)c(C(=O)O)cc3c(=O)c2c1,3.46 µM (active)
14,O=c1oc2cc(O)ccc2s1,inactive
15,O=C(O)[C@H](CC(=O)N1C[C@@H]2CCCC[C@H]2C1)Cc1ccccc1,inactive

# Reference: PubChem BioAssay AID1224860 (National Center for Advancing Translational Sciences (NCATS), 2016)
